Test results from PubChem BioAssay AID720513 (Broad Institute, 2013).
The campaign covered roughly 2,100 compounds. About 480 (23%) were called active. Not shown: some 5% with an inconclusive outcome.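 Rule for the calls: active = fitted curve reaches 40% activation at or below the top valid concentration, in every replicate test; inconclusive = replicate tests disagree on the call; inactive = the rest, including activity in the opposite direction.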 Not all results are given here. Entries with a potency or affinity are not part of this list.

Assay: activators raising PGC1a acetylation in cells, dose response, cell-based, cherry-picked samples, set 6 (AID 720513);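 note: cells made to overexpress flag tagged PGC1a plus GCN5 acetyltransferase by viral infection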
Conditions: U2OS PGC1a acetylation AlphaLISA, overnight, 0 = neutral, -100 = inhibitor control; series mostly up to 19.5 µM

outcome, inactive:
CCN(CC)S(=O)(=O)c1cccc(-c2nnc(SCc3ncc(-c4ccccc4)o3)n2C)c1
Cc1nc2ccc(C(=O)Nc3ccccc3Cl)cc2s1
NC(=O)NC(=O)Nc1ccccc1Cl
CCN(CC)C(=O)[C@H]1CC(CC(=O)NCc2cccc(C(F)(F)F)c2)C(=O)N2CCc3c([nH]c4ccccc34)[C@]12C (some centres not stated)
O=C(CCNC(=O)C1CCN(S(=O)(=O)c2ccc(F)cc2)CC1)NCc1ccccc1Cl
CC(=O)Nc1ccc(S(=O)(=O)N2CCN(c3ccccn3)CC2)cc1
N#Cc1cc2c(=O)n3ccccc3nc2n(Cc2cccnc2)c1=O
O=C1C2C3CCC(C3)C2C(=O)N1CNc1ccc(F)cc1 (configuration not stated)
O=c1cc(CSc2ccccn2)[nH]c(=O)[nH]1
Cc1nc2[nH]c(=O)c3c(n2n1)NC1=C(C(=O)CC(C)(C)C1)C3c1ccccc1 (configuration not stated)
O=[N+]([O-])c1ccc(Oc2cccc(F)c2)c2ccncc12
Cc1cccc(S(=O)(=O)N(C)C[C@@H]2OCc3cn(nn3)CCCC(=O)N([C@@H](C)CO)C[C@H]2C)c1
O=C(OCn1ncc(Cl)c(Cl)c1=O)c1ccc(C(F)(F)F)cc1
O=C(NC1CCCN(Cc2ccc(Cl)cc2)C1)c1ccccc1C(F)(F)F (configuration not stated)
CCc1nc(N)nc(N)c1-c1ccc(Cl)cc1
CCOC(=O)C1CCN(C2=NC(=O)/C(=C/c3ccc(O)cc3)S2)CC1
Cc1cccc2cc(CN(Cc3nnnn3Cc3ccco3)C3CCCC3)c3nnnn3c12
COc1cccc2c1C(CO)N1C(C#N)C3CC(C(=O)O)C(C1C2)N3C (configuration not stated)
Cc1cccc(-n2c(CNC(=O)c3cccc([N+](=O)[O-])c3C)n[nH]c2=S)c1
COc1cccc(N(CC(=O)N2CCN(Cc3ccccc3)CC2)S(C)(=O)=O)c1
CCC(C)(C)n1nnnc1C(c1cccnc1)N1CCCC(C)C1 (configuration not stated)
C[C@H](CO)N1C[C@H](C)[C@@H](CN(C)C(=O)C2CCCCC2)Oc2cc(C#Cc3ccncc3)ccc2S1(=O)=O
O=C(Nc1ccc2c(c1)C(=O)N(c1ccccc1)C2=O)c1cccs1
COc1ccc(NC(=O)/C(Cl)=C(/Cl)S(=O)Cc2ccccc2)cn1 (configuration not stated)
Cc1cccc(N(CC(=O)NC(C)(C)C)C(=O)CNC(=O)c2cccs2)c1
O=C(CNC(=O)c1sc2ccccc2c1Cl)NCc1ccccc1
CN(C)C(=O)C[C@@H]1C=C[C@@H](NS(=O)(=O)c2ccccc2)[C@@H](CO)O1
CO[C@@H]1CN(C)C(=O)c2ccc(NC(=O)Nc3c(C)noc3C)cc2OC[C@H](C)N(CC2CC2)C[C@@H]1C
CCS(=O)(=O)c1ccc(O)c(NC(=O)COc2ccc(Br)cc2)c1
O=C(CSc1nnnn1-c1ccc(F)cc1)NNC(=O)c1ccco1
CC(=O)Nc1ccc(NC(=O)c2cc(=O)c3ccccc3o2)cc1
Cc1cc(=O)[nH]c2c1c(C)nn2C1CCCC1
